High-throughput results deposited in PubChem BioAssay by National Center for Advancing Translational Sciences (NCATS).
ClpP mod – qHTS Assay for Activators of ClpP; 340,000 tested, 1.9% active; Potency, µM (doses to about 57.5 µM), without a hit: top-dose activity change, negative = active; purified B. subtilis ClpP, FRET peptide cleavage, 20 min; ATP-dependent Clp protease proteolytic subunit (Bacillus subtilis (strain 168)), P80244; active = well fitted falling curve with a large enough effect; inconclusive = small, poorly fitted or top-dose-only effect; inactive = no such curve, though single readings can be large or run the other way; also: potency is read from the fitted curve at half-maximal effect; the source files actives as falling curves though it sought activators and does not explain the sign; nearly all actives have a fitted effect of over 65% in size
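FRET quenching reversal measured ClpP activation: 10 microg/mL B. subtilis ClpP at pH 8 with the FRET-FV decapeptide, read at 430 nm after 320 nm excitation. The 20-min minus 0-min signal was scaled between DMSO/no-enzyme wells and ADEP (5.8 microM final).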
BCR signal inh – chronic active BCR signaling inhibition; ABC-DLBCL IkBa-CBG/CBR reporter, luminescence ratio, 4 h; Potency, µM (titrated, usually from 46.1 µM), inactives show top-dose activity change, negative = inhibition, usual class: inhibitors; 340,000 tested, 0.05% active; active = well fitted inhibition curve with a large enough effect in the signal ratio, with a control signal flat, not every such curve was filed as active; inconclusive = small, poorly fitted or top-dose-only effect, or effect the other way, or a change in a side signal; the % refers to the signal ratio;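 also: potency is read from the fitted curve at half-maximal effect; plate controls were basal doxycycline-induced cells for no effect and cells given 10 µM MG132 for full effect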
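TMD8 ABC-DLBCL cells carrying doxycycline-inducible green luciferase fused to IkappaBalpha plus unfused red luciferase were exposed to compounds (up to 46 uM) for 4 hrs at 37C. Activity came from the overlap-corrected green/red luminescence ratio.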
hERG WT inh – KCNH2 (human, wildtype) channel inhibition; Q12809; AID 720551; 340,000 tested, 0.37% active; activity change, % at 1.84 µM; U2OS, BacMam KCNH2, thallium flux FluxOr; stronger effect = lower value;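 active = maximum activity change below -70%; inconclusive = maximum activity change between -70% and -50%; inactive = maximum activity change above -50%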; also: % is scaled to controls: 0 for no effect and ±100 for the full control effect
Target sequence (Q12809 whole entry, looked up): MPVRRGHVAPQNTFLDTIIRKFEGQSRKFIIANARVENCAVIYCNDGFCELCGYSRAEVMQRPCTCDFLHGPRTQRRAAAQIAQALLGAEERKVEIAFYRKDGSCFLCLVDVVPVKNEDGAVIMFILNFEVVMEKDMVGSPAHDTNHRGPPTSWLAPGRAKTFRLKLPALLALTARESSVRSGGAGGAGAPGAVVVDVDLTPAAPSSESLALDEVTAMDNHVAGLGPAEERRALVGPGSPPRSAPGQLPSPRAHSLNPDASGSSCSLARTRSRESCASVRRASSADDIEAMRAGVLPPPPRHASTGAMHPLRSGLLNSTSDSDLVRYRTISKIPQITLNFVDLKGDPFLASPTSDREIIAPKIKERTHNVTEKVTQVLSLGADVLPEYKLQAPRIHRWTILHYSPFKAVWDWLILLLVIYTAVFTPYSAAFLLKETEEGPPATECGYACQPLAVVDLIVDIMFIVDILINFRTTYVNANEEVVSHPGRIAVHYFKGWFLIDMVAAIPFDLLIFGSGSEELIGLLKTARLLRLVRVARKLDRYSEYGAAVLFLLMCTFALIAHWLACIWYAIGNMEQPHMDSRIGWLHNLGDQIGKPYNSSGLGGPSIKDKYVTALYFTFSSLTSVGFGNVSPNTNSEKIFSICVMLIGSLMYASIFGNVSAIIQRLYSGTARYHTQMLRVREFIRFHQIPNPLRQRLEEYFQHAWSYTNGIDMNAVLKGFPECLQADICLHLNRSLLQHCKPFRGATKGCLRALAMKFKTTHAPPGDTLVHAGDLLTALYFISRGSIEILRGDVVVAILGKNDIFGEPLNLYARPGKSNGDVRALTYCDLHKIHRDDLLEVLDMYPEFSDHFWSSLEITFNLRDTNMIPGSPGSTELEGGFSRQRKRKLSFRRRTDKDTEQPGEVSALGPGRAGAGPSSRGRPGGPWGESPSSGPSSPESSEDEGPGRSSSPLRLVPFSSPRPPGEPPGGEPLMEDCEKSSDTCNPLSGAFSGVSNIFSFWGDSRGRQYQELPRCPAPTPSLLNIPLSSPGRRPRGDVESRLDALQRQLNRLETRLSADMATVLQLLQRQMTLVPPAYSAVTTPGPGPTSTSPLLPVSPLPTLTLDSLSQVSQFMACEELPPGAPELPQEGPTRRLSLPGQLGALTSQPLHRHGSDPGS
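U2OS cells transduced with wild-type KCNH2 virus are loaded with FluxOr dye for 45 min, and thallium flux is measured in kinetic reads before and after stimulation buffer. Rate constants are normalized to DMSO controls.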
12-LOX inh – blocks human arachidonate 12S-lipoxygenase; Potency, µM (titrated, usually from 108 µM), inactives show at the highest dose activity change, negative = inhibition, actives largely listed as inhibitors; 580,000 tested, 1.1% active; P18054; purified 12hLO, xylenol orange hydroperoxide absorbance; active = well fitted inhibition curve with a large enough effect; inconclusive = small, poorly fitted or top-dose-only effect, or another doubt; inactive = no such curve, though single readings can be large or run the other way; also: potency is read from the fitted curve at half-maximal effect; % is scaled to controls: 0 for no effect and ±100 for the full control effect
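Purified human 12hLO (150 nM final) in 25 mM Hepes, 0.01% Triton X-100, pH 7.0 was preincubated 15 min at room temperature with compound. Then 40 uM arachidonic acid was added, 30 min. Hydroperoxide was read by Fe-XO absorbance ratio 573/405 nm.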
LDHA block – inhibitors of human lactate dehydrogenase A | P00338 | purified LDHA, NADH/diaphorase-resazurin fluorescence; stronger effect = lower value | activity change, % (values are at about 110 or 230 µM) | 480,000 tested, 0.15% active | AID 1347041; in the data active = activity change below about -30%; inconclusive = mostly about -25% to -30%;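 also: plate controls were DMSO wells for no effect and wells without enzyme for full effect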
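Enzyme activity of human lactate dehydrogenase 5 (2 nM; 0.06 mM NADH, 0.2 mM pyruvate, 5 min, RT) is measured via a resazurin/diaphorase fluorescence readout of residual NADH.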
KCNH2 3.1 inh – inhibitors of human KCNH2 3.1 potassium channel isoform. activity change, % (tested at about 1.8 µM). AID 720553. 340,000 tested, 0.95% active. U2OS KCNH2 3.1, thallium flux FluxOr; stronger effect = lower value;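 active = maximum activity change below -70%; inconclusive = maximum activity change from -70% to -50%; inactive = maximum activity change above -50%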;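 also: thallium influx rate constant from kinetic fluorescence after stimulation buffer; % is scaled to controls: 0 for no effect and ±100 for the full control effect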
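Steps: virus added to U2OS suspension (4 h, RT, dark); medium with 10% FBS added, cells plated, 37 C overnight; FluxOr/Red40 loading buffer 45 min RT; stimulation buffer, 2 min kinetic read; rate constant normalized.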
* marks the source's active call; other numbers are inactive results; ? = inconclusive; . = no result given; ! = not active in a repeat; [ ] = another dose, or the depositor's remark. An excerpt weighted towards active compounds, which were near 3% of everything screened.

SMILES | ClpP mod | BCR signal inh | hERG WT inh | 12-LOX inh | LDHA block | KCNH2 3.1 inh
COc1ccc(CNCCC(c2ccc(OC)cc2)c2ccccc2OC)cc1 (stereo not given) | . | ? | -32.9 | 0.0% | -1.6 | -72.3*
O=C1c2ccccc2CCC1C(Sc1ccccc1)c1ccc(Cl)cc1 (stereo not given) | . | . | . | 4.3% | 1.4 | .
Cc1cccc(N(C(=O)CCC(=O)Nc2cc(C)on2)C(C(=O)NC2CCCC2)c2ccc(C)o2)c1 (stereo not given) | -3.3% | 2.1% | -4.1 | -23.2% | -3.1 | -4.8
O=C(NCc1cccnc1)c1nn(-c2ccccc2F)nc1CO | ? | . | . | -0.3% | -8.3 | .
CC(C)CCn1c(=O)c2ccccc2n2c(=S)[nH]nc12 | . | 6.8% | 7.3 | ? | -3.8 | -4.6
O/N=C/c1cn(-c2ccccc2)nc1-c1ccc2c(c1)OCCO2 | -4.0% | ? | -6.5 | 0.0%[57.4 µM] | -5.4 | -1.7
Cc1ccc(S(=O)(=O)N2CCCCC2)cc1NC(=O)c1nn(C(C)C)c(=O)c2ccccc12 | . | . | . | -26.9% | -1.0 | .
CCn1c(N2CCN(Cc3ccccc3F)CC2)nc2c1c(=O)[nH]c(=O)n2C | . | . | . | 1.7% | -6.5 | .
Cn1c(=O)c2c(nc(NCc3cccnc3)n2Cc2ccc(Cl)cc2)n(C)c1=O | 3.16µM* | ? | -8.5 | 0.0% | -1.0 | 0.2
COc1ccc2c(c1)C(n1c(C)ccc1C)C(=O)N2C (stereo not given) | . | . | . | 11.2µM* | . | .
COCCNC(=O)c1nn(-c2ccc(Cl)cc2)nc1CO | 14.1µM* | . | . | -15.9% | -3.2 | .
CCOc1ccc(C2C(C#N)=C(N)Oc3cc(O)ccc32)cc1OCC (stereo not given) | -0.4% | -0.8% | 13.7 | -25.2% | -6.4 | 6.2
O=C1c2ccccc2NC(c2c(Cl)cccc2Cl)N1Cc1ccccc1 (stereo not given) | 31.6µM* | ? | -4.5 | 171.3% | 0.2 | -31.4
CCn1c2c(c(=O)n1-c1ccccc1)CCN(CCCc1ccccc1)C2 | . | . | . | 28.2µM* | . | .
O=C(Nc1cnccn1)c1ccncc1 | 0.2% | -0.3% | -0.3 | 0.3% | -11.9 | -84.3*
Cc1cn([C@H]2C[C@H](O)[C@@H](CNS(=O)(=O)N3CCCC3)O2)c(=O)[nH]c1=O | -0.9% | . | -6.6 | 7.94µM* | 0.3 | 4.0
CCC(=O)c1ccccc1OCCCN1CCC(Cc2ccccc2)CC1 | . | ? | -130.8* | 6.31µM* | -8.0 | -100.2*
Cc1ccc(-c2n[nH]c(=S)n2/N=C/c2ccc(C)s2)cc1 | -0.6% | 12.7% | -3.2 | 15.8µM* | -7.0 | 2.6
Cc1ccc(C2NC(=O)c3ccccc3N2)c(C)c1 (stereo not given) | 28.2µM* | . | 35.6 | -4.9% | -6.9 | .
C/C(=N\NC(=S)NCc1ccccc1)c1cccc(Br)c1 | . | 7.9% | -1.1 | 31.6µM* | -2.9 | 14.0
CCN(CC)c1ccc(/C=N/NC(=O)Cc2cccs2)c(O)c1 | 28.2µM* | -2.4% | -11.0 | -3.3% | 2.9 | -30.3
C1CNC(CN2CCOCC2)C1 (stereo not given) | . | . | . | 8.91µM* | 2.6 | .
Cc1ccc(CNc2cnccn2)cc1 | 14.1µM* | -0.9% | 1.8 | 3.9% | -3.6 | 12.3
O=C(Nc1cc([N+](=O)[O-])ccc1O)c1cccc(NC(=O)c2ccco2)c1 | . | ? | 3.6 | -0.4% | -45.4* | -3.5
CCOC(=O)COc1ccc2c(=O)c(Oc3ccccc3Br)c(C)oc2c1 | . | . | . | ? | 5.1 | .
SMILES | ClpP mod | BCR signal inh | hERG WT inh | 12-LOX inh | LDHA block | KCNH2 3.1 inh
O=C(c1ccccn1)N1CC(=O)N(C2CCCCC2)CC(OCc2ccccc2)C1 (stereo not given) | . | . | . | 22.0% | . | .
Cc1cn2nc(C(=O)NCc3ccc4c(c3)OCO4)cc2c(N2CCCC2)n1 | . | . | . | 18.8% | . | .
Cc1ccc(-c2[nH]c(-c3ccc(C(=O)O)cc3)nc2-c2ccccc2)cc1 | -3.1% | -6.1% | -34.6 | ? | -7.6 | 1.6
Cc1ccc2c(c1)C1NC(=S)NC(C)(O2)C1C(=O)Nc1ccc(Cl)cc1 (stereo not given) | -0.6% | -0.8% | 4.5 | 28.2µM* | -4.1 | -2.7
Cn1nc(CC(=O)NCc2ccccc2F)c2ccccc2c1=O | . | . | . | -18.6% | 4.0 | .
CCn1nc(C(=O)OCC(=O)Nc2cc(C(F)(F)F)ccc2Cl)c2ccccc2c1=O | . | . | . | ? | -1.8 | .
Cc1ccccc1-c1cc(C(=O)O)c2ccc(Br)cc2n1 | . | . | . | ? | -6.6 | .
Cc1oc2cc(OCC(=O)Nc3ccc4c(c3)OCCO4)ccc2c(=O)c1-c1ccccc1 | . | . | . | ? | -1.4 | .
CCOc1ccc(C(=O)Nc2ccc3oc(=O)ccc3c2)cc1OC | . | . | . | 10.2% | 0.2 | .
CCN1CCN(c2cc(C)c3cc(NC(=O)Cc4ccccc4OC)ccc3n2)CC1 | 28.2µM* | 1.5% | 3.8 | 0.0% | -8.3 | 15.4
Cc1cccc(C)c1NC(=O)C(C)N1CCN(C(=O)c2cccs2)CC1 (stereo not given) | . | . | . | -4.4% | -5.3 | .
Cc1cccc(S(=O)(=O)Nc2ccc(-c3cn4ccccc4n3)cc2)c1 | 28.2µM* | ? | -1.0 | -7.3% | -5.3 | -0.5
CCCOC(=O)/C(=C\C=C\c1ccco1)NC(=O)c1ccccc1 | . | -2.3% | -5.4 | 35.5µM* | 3.0 | 10.1
CN1CC(=O)N(C2CCNCC2)Cc2c(NC3CCCCC3O)ncnc21 (stereo not given) | . | . | . | 11.2µM* | . | .
c1nc(NCC2CCCO2)c2[nH]cnc2n1 (stereo not given) | -2.3% | . | -1.2 | 20.6% | -8.8 | 15.6
CN(C)C1(CN=Cc2cc(Cl)cc([N+](=O)[O-])c2O)CCCCC1 | . | 0.1% | 2.9 | 17.8µM* | 6.5 | 18.5
O=C(CCc1nc2sc3c(c2c(=O)[nH]1)CCCC3)NCCOc1ccccc1 | 16.2% | 9.0% | -0.6 | ? | -2.6 | -2.3
N#Cc1c(C(F)(F)F)cc(-c2ccco2)nc1SCc1ccccn1 | 31.6µM* | . | -7.3 | ? | -1.8 | -11.3
CCC(C)NC(=O)CSc1nnc(-c2ccncc2)n1CC(F)(F)F (stereo not given) | . | . | . | 23.2% | 0.8 | .
O=C(c1ccc(Cl)cc1)N1CCN(C(=O)C2CCCCC2)CC1 | . | 0.4% | -8.4 | 0.4% | -7.6 | -1.3
Cc1ccc(SSc2cc(C)ccc2N)c(N)c1 | -11.1% | ? | -0.5 | 10µM* | -2.0 | -11.3
Fc1ccc(CNC(=S)NCCc2ccccc2)cc1 | . | . | . | ? | -2.3 | .
